The nature of test [1]: antimalarial activity against Dd2 strain (AID 2302;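 active means growth inhibition above 50% at the single 2 µM test dose, taken to imply half-maximal potency below 2 µM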;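 further: 0% = DMSO untreated growth and 100% = chloroquine plus artemisinin killed control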). The conditions noted are these: P. falciparum Dd2 in RBCs, LDH growth readout, 72 h; at 2 µM; active compounds read high.
Test [2] in a line: human hepatoma cell viability loss – ATP luminescence, cytotoxicity control for P. falciparum antimalarial project, primary screen (AID 2303;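 active means inhibition above 50%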;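 further: 0% = DMSO wells and 100% = digitonin-killed cells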). The conditions noted are these: HepG2 viability, 24-48 h, at 10 µM, active compounds read high.
Test [3] deals with L-lactate dehydrogenase (Plasmodium falciparum (isolate CDC / Honduras)) (UniProt Q27743). The experiment in a line: PfLDH activity inhibition – cell lysate, 3D7 strain, counter-screen for P. falciparum growth inhibition project (AID 2304).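 Further: 0% = vehicle and 100% = reference inhibitor.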 The conditions noted are these: P. falciparum 3D7 crude extract, LDH APAD/NBT absorbance; at 2 µM; active compounds read high.
Test [4] is described as follows: inhibition of 3D7 malaria parasite growth – strain 3D7 (AID 2306).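 Further: 0% = DMSO wells and 100% = chloroquine plus artemisinin control wells.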 The conditions noted are these: P. falciparum 3D7 erythrocytic growth, LDH absorbance, 72 h; at 2 µM; active compounds read high.
Test [5] addresses Calcium-dependent protein kinase 1 (Plasmodium falciparum (isolate 3D7)) (UniProt P62344). The experiment in a line: PfCDPK1 kinase inhibitors, biochemical, TCAMS library (AID 1159585; cut-off not given, nearly all actives have IC50 up to about 0.98 µM;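 further: inhibitors leave more ATP so luminescence rises with inhibition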). The conditions noted are these: recombinant PfCDPK1, Kinase-Glo ATP depletion luminescence. In general terms: Kinase-Glo reads ATP consumption through a luciferase reaction.
For test [6], the target named is Plasmodium falciparum protein kinase 6 (PK6, PF3D7_1337100) (UniProt Q8IDW1). The experiment in a line: PfPK6 kinase inhibitors, biochemical, TCAMS library (AID 1159586). The following applies: recombinant PfPK6, Kinase-Glo ATP depletion luminescence.
Test [7] deals with Protein kinase 7 (PK7), Plasmodium falciparum 3D7 (PF3D7_0213400) (UniProt Q7YTF7). The experiment in a line: inhibition of Plasmodium PK7 catalytic activity – biochemical, TCAMS antimalarial set, Kinase-Glo luminescence (AID 1159587). The conditions noted are these: recombinant PfPK7, Kinase-Glo ATP depletion luminescence.
For test [8], the target named is Calcium-dependent protein kinase 4 (Plasmodium falciparum (isolate 3D7)) (UniProt Q8IBS5). The experiment in a line: PfCDPK4 kinase inhibitors, biochemical, TCAMS library (AID 1159588; cut-off not given, nearly all actives have IC50 up to about 0.91 µM). The conditions noted are these: recombinant PfCDPK4, Kinase-Glo ATP depletion luminescence.

Structures are written as SMILES. Values without a mark were called inactive. For some of these results: Measured potencies and affinities stand elsewhere. Activity calls are given as the source filed them. Unless noted, how the calls were made is not given here. Residues, ends and D or L forms follow the SMILES beside them. *: point of attachment. Octanoyl = CCCCCCCC(=O)*

Sequence of Calcium-dependent protein kinase 4 (Plasmodium falciparum (isolate 3D7)) (Q8IBS5 whole entry, looked up): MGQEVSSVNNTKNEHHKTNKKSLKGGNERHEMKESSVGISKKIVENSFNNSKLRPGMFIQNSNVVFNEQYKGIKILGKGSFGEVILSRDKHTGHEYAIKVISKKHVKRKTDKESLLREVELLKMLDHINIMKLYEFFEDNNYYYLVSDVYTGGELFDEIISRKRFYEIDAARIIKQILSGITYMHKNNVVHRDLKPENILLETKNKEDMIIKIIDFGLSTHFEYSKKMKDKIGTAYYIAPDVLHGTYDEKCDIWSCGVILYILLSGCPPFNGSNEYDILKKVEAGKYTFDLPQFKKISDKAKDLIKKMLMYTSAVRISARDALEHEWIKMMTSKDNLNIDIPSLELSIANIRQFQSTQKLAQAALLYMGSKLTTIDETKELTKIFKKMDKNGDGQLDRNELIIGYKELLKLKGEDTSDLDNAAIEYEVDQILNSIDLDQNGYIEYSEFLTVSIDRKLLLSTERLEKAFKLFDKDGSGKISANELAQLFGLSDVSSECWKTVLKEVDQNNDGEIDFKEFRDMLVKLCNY
Sequence of L-lactate dehydrogenase (Plasmodium falciparum (isolate CDC / Honduras)) (Q27743 whole entry, looked up): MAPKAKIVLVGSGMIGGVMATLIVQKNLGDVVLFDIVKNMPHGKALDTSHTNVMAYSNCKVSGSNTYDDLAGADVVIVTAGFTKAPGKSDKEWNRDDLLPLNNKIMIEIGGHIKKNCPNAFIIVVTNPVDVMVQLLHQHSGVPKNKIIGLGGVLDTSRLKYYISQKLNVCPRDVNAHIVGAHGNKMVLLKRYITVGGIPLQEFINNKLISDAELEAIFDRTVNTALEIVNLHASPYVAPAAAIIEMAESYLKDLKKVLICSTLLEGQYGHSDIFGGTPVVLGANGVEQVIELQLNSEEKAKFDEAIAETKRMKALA
Sequence of Protein kinase 7 (PK7), Plasmodium falciparum 3D7 (PF3D7_0213400) (Q7YTF7 1-343): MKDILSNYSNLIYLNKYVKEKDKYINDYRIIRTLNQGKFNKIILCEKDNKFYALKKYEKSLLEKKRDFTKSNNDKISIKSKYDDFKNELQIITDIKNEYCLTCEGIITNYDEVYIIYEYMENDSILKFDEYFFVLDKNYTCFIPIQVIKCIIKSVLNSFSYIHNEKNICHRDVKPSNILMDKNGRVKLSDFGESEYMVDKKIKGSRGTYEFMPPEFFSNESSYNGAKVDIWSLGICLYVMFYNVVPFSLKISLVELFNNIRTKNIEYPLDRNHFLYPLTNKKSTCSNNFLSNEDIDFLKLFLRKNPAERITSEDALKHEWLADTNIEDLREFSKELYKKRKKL
Sequence of Plasmodium falciparum protein kinase 6 (PK6, PF3D7_1337100) (Q8IDW1 1-305): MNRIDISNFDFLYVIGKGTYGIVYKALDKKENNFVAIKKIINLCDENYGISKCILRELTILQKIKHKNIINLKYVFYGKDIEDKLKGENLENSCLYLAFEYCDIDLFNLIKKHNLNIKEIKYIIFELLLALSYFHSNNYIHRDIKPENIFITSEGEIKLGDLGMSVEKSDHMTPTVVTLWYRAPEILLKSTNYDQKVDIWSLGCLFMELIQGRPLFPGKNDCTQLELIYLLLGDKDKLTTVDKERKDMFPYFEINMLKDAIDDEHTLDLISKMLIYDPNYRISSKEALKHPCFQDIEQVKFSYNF
Sequence of Calcium-dependent protein kinase 1 (Plasmodium falciparum (isolate 3D7)) (P62344 whole entry, looked up): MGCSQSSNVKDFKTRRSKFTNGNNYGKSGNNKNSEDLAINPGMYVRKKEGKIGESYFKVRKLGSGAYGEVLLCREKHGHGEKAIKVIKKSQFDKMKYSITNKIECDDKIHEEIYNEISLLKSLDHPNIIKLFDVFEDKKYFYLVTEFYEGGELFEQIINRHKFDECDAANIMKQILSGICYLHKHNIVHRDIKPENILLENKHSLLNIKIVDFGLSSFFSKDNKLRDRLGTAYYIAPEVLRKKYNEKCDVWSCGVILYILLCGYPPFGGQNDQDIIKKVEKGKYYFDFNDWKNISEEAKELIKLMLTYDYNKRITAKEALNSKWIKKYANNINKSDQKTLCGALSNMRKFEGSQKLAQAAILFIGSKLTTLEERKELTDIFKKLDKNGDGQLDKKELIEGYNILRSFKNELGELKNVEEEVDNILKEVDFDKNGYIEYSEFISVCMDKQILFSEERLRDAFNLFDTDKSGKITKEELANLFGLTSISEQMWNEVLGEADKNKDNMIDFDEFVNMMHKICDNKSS

`COc1ccc(CNCc2cccc(-c3cccc(-c4nc5ccc(F)cc5[nH]4)c3)c2)cc1`: the growth inhibition in test [1] was 55% (active); in test [4], 100% (active). Further, the inhibition (in general, the relative decrease from the control value, in per cent) is 18% in test [2] and 5% in test [3]. The result in test [5], in test [6], in test [7] and in test [8] was inactive.

Regarding `COc1ccc2nc(C)cc(Nc3ccc(Oc4ccc(Br)c5ccccc45)c(Cl)c3)c2c1`, the results for the growth inhibition in test [1] and in test [4] were 101% (active) and 100% (active), respectively. Moreover, the inhibition was 100% (active) in test [2] and -3% in test [3]. Moreover, the outcome in test [5], in test [6], in test [7] and in test [8] was inactive.

As to `CC[C@H](C)CNCc1ccc(OCc2cccc(COc3ccc(CNC[C@@H](C)CC)cc3I)c2)c(I)c1`, the results for the growth inhibition in test [1] and in test [4] were 60% (active) and 99% (active), respectively. Also, the inhibition was 99% (active) in test [2] and 7% in test [3]. In addition, the result in test [5], in test [6], in test [7] and in test [8] was inactive.

For `N#Cc1ccc2c(c1)CCN(CCC1CCC(NC(=O)c3cc4ccccc4[nH]3)CC1)CC2` (stereo not given), the growth inhibition in test [1] was 25%; in test [4] it was 89% (active). Further, the inhibition is 17% in test [2] and -1% in test [3]. Also, the result in test [5], in test [6], in test [7] and in test [8] was inactive.

As to `CN1CCN(CCCN(Cc2cccc(-c3cccc(CNCCc4ccccc4)c3)c2)C(=O)Nc2ccccc2)CC1`, the growth inhibition is 82% (active) in test [1] and 97% (active) in test [4]. Also, the inhibition in test [2] is 92% (active); in test [3] it was 0%. The result in test [5], in test [6], in test [7] and in test [8] was inactive.

For the compound `O=C(/C=C/c1ccc(Cl)cc1)NCCCCCN1CCCC(C(=O)Nc2ccc(F)c(Cl)c2)C1` (stereo not given), the growth inhibition is 6% in test [1] and 94% (active) in test [4]. Also, the inhibition in test [2] was 27%; in test [3], 7%. Also, the result in test [5], in test [6], in test [7] and in test [8] was inactive.

As to `COc1cc(C(=O)N2CC[C@@H](CCN3CCC4(CC3)CN(S(C)(=O)=O)c3ccccc34)C[C@H]2Cc2ccc(Cl)c(Cl)c2)cc(OC)c1OC`, the growth inhibition in test [1] was 99% (active); in test [4], 101% (active). The inhibition in test [2] was 29%; in test [3] it was 4%. The result in test [5], in test [6], in test [7] and in test [8] was inactive.

Turning to `COc1cc(C(=O)NCCCN2CCN(c3cc(Cl)ccc3OC)CC2)ccc1-c1nc2cc(Cl)c(Cl)cc2[nH]1`, the growth inhibition in test [1] was 99% (active); in test [4], 102% (active). The inhibition in test [2] is 12%; in test [3], -3%. Also, the outcome in test [5], in test [6], in test [7] and in test [8] was inactive.

`C=C(C)CSc1nc2c(c(=O)n1CCc1ccccc1)C1(CCCC1)Cc1ccccc1-2`: the growth inhibition in test [1] is 80% (active); in test [4], 101% (active). The figures for the inhibition in test [2] and in test [3] were 14% and -5%, respectively. The outcome in test [5], in test [6], in test [7] and in test [8] was inactive.

In the case of `CC(C)c1cccc(OCC2CCN(c3ncc(C(=O)Nc4ccccc4)cc3Cl)CC2)c1`, the growth inhibition in test [1] is 88% (active); in test [4], 89% (active). The values for the inhibition in test [2] and in test [3] were 9% and -2%, respectively. Further, the result in test [5], in test [6], in test [7] and in test [8] was inactive.

For `CCCCCCCC(=O)N[C@@H](Cc1ccccc1)C(=O)N[C@H](C(=O)O)C(C)C` (Octanoyl-Phe-Val-OH), the values for the growth inhibition in test [1] and in test [4] were -7% and 89% (active), respectively. Also, the inhibition in test [2] is -8%; in test [3], 2%. The outcome in test [5], in test [6], in test [7] and in test [8] was inactive.

As for `COc1ccc(-c2ccc(NC(=O)c3ccccc3)cc2)cc1CN1CCCN(C)CC1`, the growth inhibition in test [1] is 17%; in test [4], 92% (active). Also, the inhibition in test [2] was 24%; in test [3], 3%. In addition, the outcome in test [5], in test [6], in test [7] and in test [8] was inactive.

With `COc1cc(NC(=O)/C=C/c2ccccc2Cl)cc(OCCN2CCC(O)(c3ccccc3)CC2)c1`, the growth inhibition was 46% in test [1] and 102% (active) in test [4]. For the same compound, the inhibition was 48% in test [2] and -1% in test [3]. Also, the outcome in test [5], in test [6], in test [7] and in test [8] was inactive.

Regarding `COc1cc2nc(N3CCC(NC(=O)c4cccc(N(C)C)c4)CC3)nc(N)c2cc1OC`, the growth inhibition in test [1] is 0%; in test [4], 98% (active). Also, the inhibition was 6% in test [2] and 1% in test [3]. Moreover, the result in test [5], in test [6], in test [7] and in test [8] was inactive.

As to `CC(C)C[C@H](Nc1ccnc(NCC2CCCCC2)n1)C(=O)NCCc1ccccc1`, the growth inhibition in test [1] is 66% (active); in test [4] it was 88% (active). The figures for the inhibition in test [2] and in test [3] were 10% and 0%, respectively. Moreover, the result in test [5], in test [6], in test [7] and in test [8] was inactive.

Regarding `Cn1ccnc1CNC(=O)c1ccc(-c2cccc(-c3nc4ccc(F)cc4[nH]3)c2)cc1`, the growth inhibition in test [1] is 8%; in test [4], 96% (active). The results for the inhibition in test [2] and in test [3] were 8% and 7%, respectively. Further, the result in test [5], in test [6], in test [7] and in test [8] was inactive.

Consider `CC1(C)CCCC(=Cc2ccc(Br)cc2)C1(O)Cn1ccnc1` (stereo not given), for which the growth inhibition in test [1] was 69% (active); in test [4] it was 99% (active). The values for the inhibition in test [2] and in test [3] were 7% and 0%, respectively. In addition, the result in test [5], in test [6], in test [7] and in test [8] was inactive.

As for `Cc1nc2nc(N)nc(N)c2c(C)c1Cc1ccc(Cl)cc1`, the figures for the growth inhibition in test [1] and in test [4] were 22% and 94% (active), respectively. Further, the results for the inhibition in test [2] and in test [3] were 62% (active) and 0%, respectively. The result in test [5], in test [6], in test [7] and in test [8] was inactive.

Regarding `Cc1ccc2nc(-c3cc(-c4ccc(OCc5ccccc5)cc4)cnc3N)[nH]c2c1`, the growth inhibition in test [1] was 87% (active); in test [4] it was 91% (active). Also, the inhibition is 33% in test [2] and 1% in test [3]. Besides, the outcome in test [5], in test [6], in test [7] and in test [8] was inactive.

As to `O=C(Nc1ccc(F)cc1F)NC1CCN(c2ccnc3cc(Cl)ccc23)C1` (stereo not given), the growth inhibition is 82% (active) in test [1] and 100% (active) in test [4]. Moreover, the inhibition was 25% in test [2] and 1% in test [3]. In addition, the result in test [5], in test [6], in test [7] and in test [8] was inactive.

Values taken from PubChem BioAssay.
